PubChem BioAssay (NCATS)
Results filed as inconclusive are left out. Calls of active or inactive are those of the source. Calls follow the shape of the dose curve; as a rule, active = well fitted inhibition curve with a large enough effect; inconclusive = small, poorly fitted or top-dose-only effect; inactive = flat fitted curve, though single readings scatter.

Columns and labels:
Assay in all cases: qHTS profiling for inhibitors of Plasmodium falciparum proliferation (AID 504749); also: nearly all actives have a fitted effect of over 60% in size
Conditions in all cases: P. falciparum in erythrocytes, SYBR Green DNA, 72 h; series mostly up to 28.7 µM
DIV14 = tested on: DIV14
In short: (§1)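 Fluorescence of SYBR Green-bound parasite DNA, read at 485/535 nm, served as the growth measure. Infected erythrocytes were cultured with compound 72 h; artemisinin (0.29 uM) and DMSO wells defined the normalization range.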

DIV17 = tested on: DIV17
In short: as §1

DIV30 = tested on: DIV30
In short: as §1

Dd2 = tested on: Dd2
In short: as §1

ECU = tested on: ECU
In short: as §1

FAB9 = tested on: FAB9
In short: as §1

GB4 = tested on: GB4
In short: as §1

HB3 = tested on: HB3
In short: as §1

ICS = tested on: ICS
In short: as §1

JCK = tested on: JCK
In short: as §1

N140 = tested on: N140
In short: as §1

P93_24 = tested on: P93_24
In short: as §1

P94_40 = tested on: P94_40
In short: as §1

PAD = tested on: PAD
In short: as §1

PC15 = tested on: PC15
In short: as §1

PC26 = tested on: PC26
In short: as §1

PC49 = tested on: PC49
In short: as §1

SC27B = tested on: SC27B
In short: as §1

TAB109 = tested on: TAB109
In short: as §1

TAB113 = tested on: TAB113
In short: as §1

Measured: Potency
Potency is read from the fitted curve at half-maximal effect.

O=C1OC(c2ccc(O)c(S(=O)(=O)O)c2)(c2ccc(O)c(S(=O)(=O)O)c2)c2c(Br)c(Br)c(Br)c(Br)c21
inactive: all assays above

NNc1ccccc1
inactive: all assays above

Clc1cccc(SC2CCNCC2)n1
inactive: all assays above

O=C1Nc2ccc(Cl)cc2C(c2ccccc2)=NC1O (centres undefined)
inactive: all assays above

O=C(Nc1ccc(Br)cc1)c1cc(Br)cc(Br)c1O
inactive: all assays above

Nc1nc(N)nc(NC2CC2)n1
inactive: all assays above

CN1C(=O)NC(=O)C(C)(C2=CCCCC2)C1=O (centres undefined)
inactive: all assays above

CN1C(=O)COc2c(C(=O)NC3CN4CCC3CC4)cc(Cl)cc21 (centres undefined)
inactive: all assays above

CNC(C)(C)Cc1ccccc1
inactive: all assays above

CN1C[C@H](C(=O)N[C@]2(C)O[C@@]3(O)[C@@H]4CCCN4C(=O)[C@H](Cc4ccccc4)N3C2=O)C=C2c3cccc4[nH]cc(c34)C[C@H]21
active: DIV14 536 nM | DIV17 338 nM | DIV30 1690 nM | Dd2 141 nM | ECU 316 nM | FAB9 6310 nM | GB4 1690 nM | HB3 447 nM | ICS 39.8 nM | JCK 7080 nM | N140 282 nM | P93_24 398 nM | P94_40 251 nM | PAD 199 nM | PC15 794 nM | PC26 1690 nM | PC49 1580 nM | SC27B 708 nM | TAB109 1120 nM | TAB113 794 nM

CN1C(=O)C(O)N=C(c2ccccc2)c2cc(Cl)ccc21 (centres undefined)
inactive: all assays above

CCCC(C)(COC(N)=O)COC(N)=O
inactive: all assays above

O=P1(N(CCCl)CCCl)NCCCO1 (centres undefined)
inactive: all assays above

CCC(C)(C)c1ccc(O)cc1
inactive: all assays above

CCCCCCC(=O)CCCCCC/C=C/C[C@@H](O)[C@H](O)[C@@](N)(CO)C(=O)O
inactive: all assays above

CCC1(CC)C(=O)C=CNC1=O
inactive: all assays above

O=C(O)CCCc1ccc(N(CCCl)CCCl)cc1
inactive: all assays above

Nc1ccccc1C(=O)O
inactive: all assays above

Clc1ccc2c(c1)C(c1ccccc1)=NCc1nncn1-2
inactive: all assays above

COP(=S)(OC)SCN1C(=O)c2ccccc2C1=O
inactive: all assays above

CN1C(=O)CC(=O)N(c2ccccc2)c2cc(Cl)ccc21
not listed: TAB113
inactive: all other assays above

Oc1ccc(Cl)cc1
inactive: all assays above

COP(=S)(OC)Oc1ccc(S(=O)(=O)N(C)C)cc1
inactive: all assays above

CC(C)=CC1C(C(=O)OCN2C(=O)C3=C(CCCC3)C2=O)C1(C)C (centres undefined)
inactive: all assays above

NC(=O)CS(=O)C(c1ccccc1)c1ccccc1 (centres undefined)
inactive: all assays above
